Experimental data published in PubChem BioAssay (Tox21).
Records with an inconclusive call do not appear. Entries that show only a call come without a potency. Calls of active or inactive are those of the source. Calls come from the whole dose curve; as a rule, active = well fitted cell-killing curve with a large enough effect in the repeat runs; inconclusive = weak or mixed curves, or effect the other way; inactive = flat fitted curve, though single readings scatter.

Test: cAMP Responsive Elements (CRE) small molecule antagonists, cell-based qHTS assay: qHTS cell viability counter screen (AID 2060913); note: nearly all actives have a fitted effect of over 40% in size
Details: CRE-bla HEK293T viability, CellTiter-Glo luminescence, 5 h; series mostly up to 92.4 µM
How it was run: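 HEK293T CRE-bla, 2,000 cells/well, 18 h preincubation; cpd in DMSO + NKH477 0.25 uM final, 3 h 37 C/5% CO2; LiveBLAzer 2 h RT, then CellTiter-Glo 30 min RT, luminescence.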
Potency is the fitted concentration of half-maximal effect.

Row | Compound | Potency
1 | CCC(CC)(CC(=O)Nc1cccc(/C=C/c2nc(C3CCC3)cs2)c1)C(=O)O | inactive
2 | Cc1c(C(=O)NN2CCCCC2)nn(-c2ccc(Cl)cc2Cl)c1-c1ccc(Cl)cc1 | inactive
3 | CCc1nn(CCCN2CCN(c3cccc(Cl)c3)CC2)c(=O)n1CCOc1ccccc1 | inactive
4 | CCN(CC)CCCN(c1ccccc1)C1Cc2ccccc2C1 | inactive
5 | COC(=O)CCc1ccc(OCC(O)CNC(C)C)cc1 (stereo not given) | inactive
6 | O=C(O)c1cc(Cl)cc(Cl)c1O | inactive
7 | Clc1cccc(C(c2ccc3nc[nH]c3c2)n2ccnc2)c1 (stereo not given) | inactive
8 | Nc1ncnc2c1ncn2[C@@H]1O[C@H](COP(=O)(O)O)[C@@H](O)[C@H]1O | inactive
9 | CN(C)C(=O)C(CCN1CCC(O)(c2ccc(Cl)cc2)CC1)(c1ccccc1)c1ccccc1 | inactive
10 | CC1(C)CC(N=C=O)CC(C)(CN=C=O)C1 (stereo not given) | inactive
11 | CC1=C(C=O)C(C)(C)CC=C1 | inactive
12 | C=C1C[C@]23C[C@@]1(O)CC[C@H]2[C@@]12C=C[C@H](O)[C@@](C)(C(=O)O1)[C@H]2[C@@H]3C(=O)O | inactive
13 | CC(C)(C)C1CCC(CC2=C(O)c3ccccc3C(=O)C2=O)CC1 (stereo not given) | inactive
14 | Oc1cccc2[nH]ccc12 | inactive
15 | CC(=O)C=O | inactive
16 | Nc1nc2ncc(CNc3ccc(C(=O)N[C@@H](CCC(=O)O)C(=O)O)cc3)nc2c(=O)[nH]1 | inactive
17 | CCCCCCOc1ccc(O)cc1 | inactive
18 | CC(=O)Oc1ccc(C2(c3ccc(OC(C)=O)cc3)Oc3ccccc3NC2=O)cc1 | inactive
19 | CC(=O)Nc1ccc(C)cc1C | inactive
20 | CC(C)=CC=O | inactive

Row | Compound | Potency
21 | CCCC(=O)C(C)=O | inactive
22 | COC(C(=O)O)c1ccccc1 (stereo not given) | inactive
23 | CC(C)c1cccc(C(C)C)c1N1C(=O)c2ccc(O)cc2C1=O | 61.1 µM (active)
24 | c1ccc(CCNc2nc(-c3ccccc3)cs2)cc1 | inactive
25 | Cc1ncc(CSSCc2cnc(C)c(O)c2CO)c(CO)c1O | inactive
26 | CN(C)C(=O)Nc1ccccc1 | inactive
27 | CC12CCC(C1)C(C)(C)C2O (stereo not given) | inactive
28 | O=S(c1cc(Cl)cc(Cl)c1O)c1cc(Cl)cc(Cl)c1O | inactive
29 | COc1ccc(OC)c(NC(=O)CC(C)=O)c1 | inactive
30 | IC(I)I | inactive
31 | Brc1c(NC2=NCCN2)ccc2nccnc12 | inactive
32 | Cc1cc(NC(=O)C(=O)O)cc(C)c1Oc1ccc(O)c2c1CCC2 | inactive
33 | COC(=O)CCCCCCCCC(=O)OC | inactive
34 | C1COC(NC(C2CC2)C2CC2)=N1 | inactive
35 | OCC(O)CO | inactive
36 | O=C1C=CC(=O)N1c1ccc(Cc2ccc(N3C(=O)C=CC3=O)cc2)cc1 | 54.5 µM (active)
37 | OC1(c2ccc(Cl)c(C(F)(F)F)c2)CCN(CCCC(c2ccc(F)cc2)c2ccc(F)cc2)CC1 | 29.8 µM (active)
38 | N=C(N=C(N)N)N1CCOCC1 | inactive
39 | O=C(O)[C@H](O)c1ccccc1 | inactive
40 | COC(Cc1ccccc1)OC | inactive
